MITF primary: human MITF inhibition, primary screen | O75030 | AlphaScreen MITF homodimerization, bead proximity signal | inhibition, % at 2.6 µM | 650,000 compounds, 0.91% hits | AID 1259374; in the data active = inhibition above about 50%;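 also: 0% = vehicle wells with protein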
Target sequence (O75030 whole entry, looked up): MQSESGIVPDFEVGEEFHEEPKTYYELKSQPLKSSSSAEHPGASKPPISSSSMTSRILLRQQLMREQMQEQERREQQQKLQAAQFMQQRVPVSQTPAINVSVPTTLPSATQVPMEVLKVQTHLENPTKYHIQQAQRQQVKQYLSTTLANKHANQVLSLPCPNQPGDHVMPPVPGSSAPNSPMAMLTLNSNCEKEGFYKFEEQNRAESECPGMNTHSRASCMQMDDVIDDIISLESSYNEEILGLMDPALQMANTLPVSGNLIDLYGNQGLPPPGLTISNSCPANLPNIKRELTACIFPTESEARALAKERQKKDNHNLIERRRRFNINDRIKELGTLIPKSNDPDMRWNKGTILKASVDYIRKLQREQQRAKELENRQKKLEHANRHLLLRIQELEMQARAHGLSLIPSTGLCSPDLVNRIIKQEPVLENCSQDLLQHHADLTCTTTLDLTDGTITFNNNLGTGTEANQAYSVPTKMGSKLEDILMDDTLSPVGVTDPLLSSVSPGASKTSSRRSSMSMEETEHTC
GPR151 activ: activators of human GPR151 | Q8TDV0 | PathHunter beta-arrestin GPR151 cells, luminescence | activation, % at 11.2 µM | 650,000 compounds, 1% hits | AID 1508602; in the data active = activation above about 4.9%;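 also: 0% = median of compound wells and 100% = cells with positive control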
TEAD-YAP inh: TEAD-YAP interaction inhibition. HEK-TIYL cells, TEAD-Gal4/YAP UAS-luciferase luminescence. inhibition, % at 9.12 µM. 640,000 compounds, 1.4% hits. AID 1259422; in the data active = inhibition above about 32%;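 also: 0% = median of test compound wells and 100% = reference inhibitor wells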
FBW7 act: human FBW7 E3 ligase activation, primary screen; AlphaScreen FBW7–phospho-cyclin E peptide binding, activator screen; 650,000 compounds, 0.13% hits; AID 1259310; normalized activity (activation), % at 26.1 µM; in the data active = normalized activity above about 1.9%;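 also: purified mutant Fbw7 with reduced substrate affinity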
Active calls of the source: *; / = not tested or not shown. Shown are actives, neighbours in structure and some others; about 3.5% of the full set was active somewhere.

SMILES | MITF primary | GPR151 activ | TEAD-YAP inh | FBW7 act
COC(=O)CSC1=C(C#N)C(c2ccc(Cl)cc2)CC(=O)N1 (centres undefined) | 5 | -1 | -9 | 0
Cc1ccccc1NC(=S)Nc1cccnc1 | 9 | -1 | 1 | 0
COc1cc(OC)cc(-c2cc3nc(C)c(CCC(=O)O)c(C)n3n2)c1 | 5 | 1 | 56* | 0
CN(C)CCN(C)c1nc([C@H](N)Cc2cccc(F)c2)nc2ccc(-c3cn[nH]c3)cc12 | 30 | 0 | -1 | 2.7*
COCCN(CCOC)S(=O)(=O)c1cccc(C(=O)O)c1 | -13 | 1 | -5 | 0
O=C(NCCCn1ccnc1)c1ccc2cncc(-c3cc4ccccc4o3)c2n1 | -2 | -1 | 46* | 0
CCn1c(SCC(=O)Nc2cccc([N+](=O)[O-])c2)nnc1-c1ccccc1O | -3 | 0 | 32* | 0
CC1=CC(C)(C)N2C(=O)C(=O)c3cc(O)cc1c32 | 34 | -1 | 54* | 0
Cc1ccc(NC(=O)c2ccc(Nc3nc(-c4ccccc4)c4cc(C)ccc4n3)cc2)c(C(=O)c2ccccc2)c1 | 4 | -1 | 4 | 1
Cc1ccc(C)c(N(CC(=O)N2CCN(c3ccccc3F)CC2)S(C)(=O)=O)c1 | 0 | 1 | 11 | 0
Oc1ccc(-c2cnc3c(Nc4ccc5[nH]ccc5c4)nccn23)cc1 | 8 | 0 | 69* | 0
CCOC(=O)c1sc2nc(SCc3cccc([N+](=O)[O-])c3)n(Cc3ccc(OC)cc3)c(=O)c2c1C | 4 | 0 | 2 | 0
O=C1CC(NS(=O)(=O)c2ccc(Cl)cc2)CN1c1ccc(Cl)cc1 (centres undefined) | 16 | 0 | 9 | 0
COc1cc(C2CC(=O)Nc3cc4c(cc32)OCO4)c(Br)c(OC)c1OC (centres undefined) | -3 | -1 | 51* | 0
NC(=O)c1c(NC(=O)c2ccc(Br)o2)sc2c1CCCCC2 | -5 | -4 | 85* | 0
O=C(Nc1ccncc1)c1ccc(COc2ccccc2Cl)cc1 | 16 | -4 | 60* | 1
Cc1ccc2[nH]c3nc4ccccc4nc3c2c1 | -12 | -5 | -13 | 0
CCCOc1ccc(C(Nc2ccccn2)c2ccc3cccnc3c2O)cc1 (centres undefined) | 19 | -2 | 21 | 0
CCCc1nc(SCC(=O)Nc2c(C)[nH]c(=O)[nH]c2=O)c2c(C)c(C)sc2n1 | 11 | 0 | 4 | 0
c1ccc(-c2csc(=Nc3cccnc3)n2Cc2ccc3c(c2)OCO3)cc1 | 8 | -1 | 9 | 0
Cc1ncn(-c2ccc(Nc3cc(-c4nocc4-c4c(C)n[nH]c4C)ccn3)cc2)n1 | 5 | -2 | 48* | 0
COc1ccc(C2=N/C(=C\c3ccc(Cl)cc3Cl)C(=O)O2)cc1 | -14 | -2 | 1 | 0
O=C(Cn1cnc2scc(-c3ccc4ccccc4c3)c2c1=O)NCc1ccccc1 | 6 | -1 | 37* | 1
COc1cc(Nc2nc(-c3ccc(C(N)=O)cc3)nc3c2ncn3-c2ccccc2)cc(OC)c1OC | -8 | 1 | 15 | 0
O=C(CSc1nc2ccccc2c(=O)n1CCCN1CCCCC1)Nc1nccs1 | 5 | 1 | 42* | 0
SMILES | MITF primary | GPR151 activ | TEAD-YAP inh | FBW7 act
COc1ccc(O)c(/C=N/NC(=O)CNC(=O)c2ccc(Cl)cc2)c1 | -6 | 0 | -9 | 0
O=c1c2c(nc3cc(-c4ccco4)[nH]n13)CCS2 | 89* | -2 | -29 | 0
COc1ccc(N(/C=C2\Sc3ccccc3C2=O)C(C)=O)cc1 | 19 | -8 | 51* | 0
Cn1c(=O)cc(OCCCC(=O)Nc2ccc(Cl)cn2)c2ccccc21 | 5 | 0 | 43* | 0
Cc1ccc(C2=NS(=O)(=O)N(C)C(C(=O)N(C)C3CCCCC3)=C2)cc1 | 6 | -2 | 0 | 0
O=C1NC(=S)S/C1=C/c1cc(Br)c(Br)o1 | 51* | -1 | -2 | -1
COCCCNCC(O)COc1ccc(C)cc1 (centres undefined) | 36 | -1 | 6 | 0
Cc1cccc(Nc2nc3nonc3nc2N/N=C\c2cccs2)c1C | 6 | 3 | 79* | -2
CCc1ccc(C(=O)N/N=C/c2cc(Br)c(O)c(Br)c2O)nc1 | 67* | -1 | 72* | -1
CCOC(=O)CSc1nnc(NCC(=O)OCC(C)C)c(=O)[nH]1 | 19 | -1 | -6 | 0
Cc1cc(C)cc(N2C(=O)NC(=O)/C(=C\c3ccc([N+](=O)[O-])o3)C2=O)c1 | 37 | 0 | 0 | 0
Cc1cc(C)c(OCC(O)Cn2c3ccccc3c3ccccc32)c(C)c1 (centres undefined) | -3 | 0 | -22 | 0

High-throughput results: PubChem, The Scripps Research Institute Molecular Screening Center
